# High-throughput results: PubChem BioAssay, National Center for Advancing Translational Sciences (NCATS)
# KB-V1 MDR tox: qHTS assay for MDR1-selective chemotherapeutics: Primary screen using the drug-selected MDR subline cells KB-V1; KB-V1 MDR cells viability, CellTiter-Glo, 72 h; Potency, µM (titrated, usually from 46.1 µM), usual class: cytotoxic; 400,000 tested, 3.4% active; further: on the % scale 0 is the no-effect control and ±100 the full control effect; nearly all actives have a fitted effect of over 60% in size
#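 In this primary screen, KB-V1 cells overexpressing P-gp are incubated with library compounds (lowest to highest concentration) for 72 h at 37 degrees C before a luminescent ATP viability read.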
# KB-3-1 cytotox: qHTS assay for MDR1-selective chemotherapeutics: Primary screen using the parental adenocarcinoma cell KB-3-1; KB-3-1 viability, CellTiter-Glo ATP luminescence, 72 h; Potency, µM (top dose mostly 46.1 µM), usual class: cytotoxic; 400,000 tested, 1.4% active; AID 1347075, 2019; further: on the % scale 0 is the no-effect control and ±100 the full control effect; nearly all actives have a fitted effect of over 60% in size
#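 Cytotoxicity in the drug-sensitive parental line KB-3-1 was scored as loss of CellTiter-Glo luminescence following 72 h incubation with compound. Values come from curve fitting of normalized concentration-response data.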
# RORgamma inh: qHTS for inhibitors of ROR gamma transcriptional activity; Nuclear receptor ROR-gamma (Mus musculus), P51450; Drosophila S2 Gal4-RORgamma UAS-luciferase reporter, 20 h; Potency, µM (series often up to 53.6 µM), without a hit: at the top dose activity change, negative = inhibition, most hits filed as inhibitors; 310,000 tested, 5.4% active; AID 2551, 2010; further: on the % scale 0 is the no-effect control and ±100 the full control effect; nearly all actives have a fitted effect of over 60% in size
# Target sequence (P51450 whole entry, looked up, the tested form may be a part): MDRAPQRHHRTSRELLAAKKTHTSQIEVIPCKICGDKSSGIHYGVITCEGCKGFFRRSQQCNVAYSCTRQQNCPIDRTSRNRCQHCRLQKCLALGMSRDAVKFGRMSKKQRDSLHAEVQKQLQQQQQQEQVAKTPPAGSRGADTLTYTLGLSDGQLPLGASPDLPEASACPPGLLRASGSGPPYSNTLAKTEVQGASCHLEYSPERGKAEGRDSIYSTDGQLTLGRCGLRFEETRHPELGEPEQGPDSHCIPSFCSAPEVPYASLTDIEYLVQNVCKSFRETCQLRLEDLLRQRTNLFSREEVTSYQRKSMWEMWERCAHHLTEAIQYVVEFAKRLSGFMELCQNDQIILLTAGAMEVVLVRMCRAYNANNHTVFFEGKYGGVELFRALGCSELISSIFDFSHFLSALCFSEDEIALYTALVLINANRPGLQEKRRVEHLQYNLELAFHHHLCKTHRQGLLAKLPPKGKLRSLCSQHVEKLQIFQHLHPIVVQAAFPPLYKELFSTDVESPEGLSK
#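 Read-out: Photinus luciferase luminescence; inhibitors lower reporter signal. Insect Schneider cells with Gal4-ROR gamma fusion under metallothionein promoter, UAS reporter; 700 uM final copper sulfate induction, 20 hr, ambient temperature.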
# SW480 rereplic: A quantitative high throughput screen for small molecules that induce DNA re-replication in SW480 colon adenocarcinoma cells; SW480 DNA re-replication, Hoechst DNA content imaging, 48 h; Potency, µM (series often up to 46.1 µM), inactives show at the highest dose re-replication activation, hits mostly activators; 340,000 tested, 1.8% active; further: % of control where 0% means no effect; nearly all actives have a fitted effect of over 55% in size
#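 Readout is total intensity of Hoechst-stained nuclei, excited at 405 nm and collected at 500-530 nm. Compound treatment lasted 48 hr at 37 C in 5% CO2 before staining.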
# MCF10A rerep: A quantitative high throughput screen for small molecules that induce DNA re-replication in MCF 10a normal breast cells. MCF 10A DNA re-replication, Hoechst nuclear intensity, 48 h. AID 624296, 2012. Potency, µM (titrated, usually from 46.1 µM), without a hit: top-dose activity, positive = re-replication, hits mostly activators. 350,000 tested, 2.9% active; further: % of control where 0% means no effect; nearly all actives have a fitted effect of over 50% in size
# VP16 counter: VP16 counterscreen qHTS for inhibitors of ROR gamma transcriptional activity. Drosophila S2 Gal4-VP16 UAS-luciferase, luminescence, 20 h. Potency, µM (top dose mostly 53.6 µM), for the others: at the highest dose activity, negative = inhibition, hits mostly inhibitors. 310,000 tested, 3.5% active. AID 2546, 2010;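 further: Gal4-VP16 expression switched on by copper sulfate through the metallothionein promoter; on the % scale 0 is the no-effect control and ±100 the full control effect; nearly all actives have a fitted effect of over 50% in size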
# Starred values were filed as active, the others as inactive; i = inactive; ? = inconclusive; nt = not tested or not shown. In the library only some 10% were active in any assay of this set; here they are far more common. The call rests on the fitted dose curve; in most records, active means well fitted curve in the direction sought with a large enough effect; inconclusive means small, poorly fitted or top-dose-only effect, or another doubt; inactive means no such curve, though single readings can be large; an effect the other way counts as inactive or inconclusive. Potency means the concentration at half of the fitted maximal effect.
SMILES,KB-V1 MDR tox,KB-3-1 cytotox,RORgamma inh,SW480 rereplic,MCF10A rerep,VP16 counter
CCOC(=O)[C@]12CCC=C1N(CCC1=CCCCC1)C(=O)[C@H](CC(=O)NCCCCc1ccccc1)C2,i,i,nt,nt,nt,nt
O=C(O)CNC(=O)c1ccc(CO)o1,nt,nt,7%,nt,nt,6%
CSc1ncc(C(=O)Nc2c(C)cccc2C)c(-c2ccccc2)n1,i,i,nt,nt,nt,nt
Cc1ccc(N=C2NC(=O)/C(=C/c3cccs3)S2)cc1C,?,i,?,-1%,16µM*,?
O=C(N/N=C/c1ccc([N+](=O)[O-])cc1)c1ccc(NS(=O)(=O)c2cccs2)cc1,i,i,nt,-9%,-2%,nt
Cc1cc(C)c(NC(=O)Cn2nnc(-c3nc(-c4ccccc4)no3)c2N)c(C)c1,i,i,nt,nt,nt,nt
CC(=O)NCCCC[C@H](NC(=O)OC(C)(C)C)C(=O)Nc1ccc2c(C(F)(F)F)cc(=O)oc2c1,nt,nt,2%,nt,nt,-2%
Cn1c(C(=O)OC(C(=O)NCc2ccco2)c2ccncc2)cc2sccc21 (centres undefined),3.7µM*,i,-18%,10%,3%,1%
CC1Cc2ccccc2N1C(=O)CN1CCC(n2nnc3cc(C(F)(F)F)ccc32)CC1 (centres undefined),i,?,39%,10%,-4%,4µM*
COc1ccccc1NC(=O)C1CCN(C(=O)NCc2ccccc2)CC1,i,i,-8%,1%,-2%,-1%
CCN(CC)c1ccc(N=Cc2cc(Br)ccc2O)cc1,i,?,18µM*,10µM*,?,?
OCCC1CN(CCCc2ccccc2)CCN1CCc1ccccc1 (centres undefined),i,i,-24%,-6%,21µM*,-2%
CCCCCCOc1ccc(C(=N)N(CCCC)CCCC)c2ccccc12,nt,nt,?,?,?,22µM*
CCc1ccccc1NC(=O)Nc1cc(C(=O)NCc2ccc(C)cc2)ccc1N1CCCC1,i,i,nt,nt,nt,nt
COCc1nnc(NC(=O)C2CC(=O)N(c3ccc(C)c(Cl)c3)C2)s1 (centres undefined),i,i,nt,?,3%,nt
Cc1ccsc1C(=O)Nc1ccc2c(c1)OCCO2,21µM*,?,?,-1%,16%,?
CCc1cccc(C)c1NC(=O)NC1COc2ccccc2C1 (centres undefined),i,i,nt,nt,nt,nt
O=C(CN1C(=O)C2(SCC(=O)N2c2ccc(F)cc2)c2ccccc21)NCCc1ccccc1 (centres undefined),i,i,nt,nt,nt,nt
CC(=O)c1cc(-c2ccccc2)n(CC(=O)N2CCC(C)CC2)c1C,5.8µM*,i,-7%,-9%,5%,-6%
N#C/C(=C/c1cccc(C(F)(F)F)c1)c1nc(CCN2C(=O)c3ccccc3C2=O)cs1,21µM*,i,20%,-4%,6%,-2%
COc1ccccc1-c1cncnc1N1CCN(C)CC1,nt,nt,-1%,nt,nt,4%
N#Cc1c(-c2ccccc2)cc2nc3ccccc3n2c1N,i,i,?,5%,12µM*,?
N/C(=N\c1nc2c(c(=O)[nH]1)CCC2)Nc1cccc(Cl)c1,?,?,1%,?,?,?
CCCn1nnc(NC(=O)C(C)Oc2ccc(Cl)cc2Cl)n1 (centres undefined),?,i,5%,-8%,2%,-1%
O=S(=O)(c1ccc(Nc2ccc(-c3ccc4c(c3)OCCO4)nn2)cc1)N1CCCC1,?,i,9%,-8%,0%,1%
C#CC1(O)CCC2C3CCC4=C(CCC(=O)C4)C3CCC21C (centres undefined),1.5µM*,?,nt,-3%,9%,nt
